Assay results: PubChem BioAssay AID686978 (National Center for Advancing Translational Sciences (NCATS), 2013)
“And” between values parts separate entries of the source, which are not always exact repeats. Equal values may be shown once. Screen size: about 420,000 compounds; about 64,000 (15%) were called active. Entries that show only a call come without a potency. Not shown: some 27% with an inconclusive outcome. Calls follow the shape of the dose curve; as a rule, active = well fitted inhibition curve with a large enough effect; inconclusive = small, poorly fitted or top-dose-only effect; inactive = flat fitted curve, though single readings scatter. The full list was thinned out, with actives kept by preference.

assay: qHTS for Inhibitors of human tyrosyl-DNA phosphodiesterase 1 (TDP1): qHTS in cells in absence of CPT; details: DT40 Tdp1-/- hTDP1 cells, no CPT, ATP luminescence, 48 h; series mostly up to 46.2 µM; also: nearly all actives have a fitted effect of over 55% in size
Procedure, shortened: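 Growth of hTDP1-complemented DT40 Tdp1-knockout cells is measured by ATP luminescence after at least 48 hr compound exposure at 37 °C, with DMSO substituting for the 20 nM CPT used in the parallel screen.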
Potency is read from the fitted curve at half-maximal effect.

| Compound | Potency | activity change, negative = growth inhibition |
| --- | --- | --- |
| CCCC[N+]1(C)C2CC(OC(=O)C(CO)c3ccccc3)CC1C1OC12 (configuration not stated) | inactive | – |
| COc1cccc(C(c2nnnn2-c2ccc3c(c2)OCCO3)N2CCC3(CC2)C(=O)NCN3c2ccccc2)c1OC (configuration not stated) | 16.4 µM (active) | – |
| CN(C)c1cccc(C(=O)Nc2nc3ccc(S(=O)(=O)NC(C)(C)C)cc3s2)c1 | 11.6 µM (active) | – |
| c1cc2c(cc1[C@H]1OC[C@H]3[C@@H]1CO[C@@H]3c1ccc3c(c1)OCO3)OCO2 | inactive | – |
| Cc1cccc(-n2c(O)c(C=NC34CN5CN(CN(C5)C3)C4)c(=O)[nH]c2=O)c1 | inactive | – |
| Cc1ccc(Cl)cc1N1CCN(C(=O)C2CCC(CNS(=O)(=O)c3cccs3)CC2)CC1 (configuration not stated) | 18.4 µM (active) | – |
| O=C(Cc1ccccc1[N+](=O)[O-])N1CCN(Cc2ccc3c(c2)OCO3)CC1 | inactive | – |
| COc1cc(Cl)ccc1Nc1ncc(C(=O)N2CCN(c3ccccc3OC)CC2)c2ccccc12 | 5.8 µM (active) | – |
| CCCCn1c(O)c(C(CC)=NCc2ccco2)c(=O)[nH]c1=O | inactive | – |
| c1csc(CN2CC3(CCNCC3)C2)n1 | inactive | – |
| c1cncc(CNCCc2c[nH]c3ccccc23)c1 | inactive | – |
| CC1=CC(=O)C2=C(C)C[C@H](O)[C@H]3[C@H](C)C(=O)O[C@@H]3C12 (some centres not stated) | inactive | – |
| CCOP(=O)(OCC)C(NC(=O)c1ccc(OC)cc1)C(Cl)(Cl)Cl (configuration not stated) | inactive | – |
| Nc1ccc([N+](=O)[O-])cc1 | inactive | – |
| C=CC12CN(C)[C@@H]3C4CO[C@H](C[C@H]41)[C@]1(C(=O)Nc4ccccc41)[C@@H]32 (some centres not stated) | inactive | – |
| COc1ccc(Cn2c(O)c(/C=C3/C=CC=N3)c(=O)[nH]c2=O)cc1 | 16.4 µM (active) | – |
| Fc1cccc(F)c1CN1CCN(Cc2c(F)cccc2F)CC1 | inactive | – |
| COC1C(O)C(C)OC(OC2CCC3(C=O)C(CCC4C3CCC3(C)C(C5=CC(=O)OC5)CCC43O)C2)C1O (configuration not stated) | 0.206 µM (active) | – |
| O=C(O)COc1ccccc1/C=C1\C(=O)NC(=O)N(CCC2=CCCCC2)C1=O | inactive | – |
| Oc1ccc2c3c1OC1[C@H](O)CC[C@@]4(O)[C@@H](C2)N(CC2CC2)CC[C@]314 (some centres not stated) | inactive | – |
| C[C@@H]1Cn2cnc(C(=O)Nc3ccc(CNC(=O)OC(C)(C)C)cc3)c2C(=O)N1 | inactive | – |
| COC(=O)C[C@H]1CC[C@H]2NC[C@@H](O)COC[C@@H]2O1 | inactive | – |
| CCC(=NCc1ccco1)c1c(O)n(Cc2ccccc2)c(=O)[nH]c1=O | inactive | – |

| Compound | Potency | activity change, negative = growth inhibition |
| --- | --- | --- |
| O=C(O)/C=C/c1ccc2c(c1)OCO2 | inactive | – |
| COC(=O)C1=C(c2ccc(Cl)c(C(F)(F)F)c2)C[C@@H]2CC[C@H]1N2C(=O)NC1CC1 | 10.3 µM (active) | – |
| CCCCCCCCCCCCn1ccc(=N)cc1 | 0.411 µM (active) | – |
| O=C(C1CCN(S(=O)(=O)c2ccc(Br)s2)CC1)N1CCN(c2ccccc2)CC1 | 20.6 µM (active) | – |
| CC1CCCN1CCC(C(N)=O)(c1ccccc1)c1ccccc1 (configuration not stated) | inactive | – |
| C/C(CCc1c[nH]c2ccccc12)=N\O | inactive | – |
| O=C1C2CCN(CC2)C1(CO)CO | 5.96 µM (active) and 4.61 µM (active) | – |
| N#Cc1c(Cl)c(Cl)c(Cl)c(C#N)c1Cl | 25.1 nM (active) and 517 nM (active) | – |
| Cc1ccc(NC(=O)CN(C)CC(=O)Nc2cccc(F)c2)cc1[N+](=O)[O-] | 1.16 µM (active) | – |
| CCCCC(=O)N/N=C/c1c(O)n(CC)c(=S)n(CC)c1=O | 10.3 µM (active) | – |
| CCOC(=O)[C@]12Cc3ccccc3[C@H]1N(C1CCCCC1)C(=O)c1cc(OC)ccc12 | 3.66 µM (active) | – |
| OCC#CC[N+]1(CC#Cc2ccccc2)CCCC1 | inactive | – |
| Fc1ccc(N2CCN(Cc3ccc4c(c3)OCO4)CC2)cc1 | inactive | – |
| COc1cc(C(c2c(O)c3ccccc3oc2=O)c2c(C)n(C)n(-c3ccccc3)c2=O)ccc1O (configuration not stated) | inactive | – |
| Cc1ccc(-c2cc(C(=O)N3CCC4(CC3)OCCO4)no2)cc1 | inactive | – |
| CC(C)c1c(CN(C)C(C)Cc2ccccc2)n(C)n(-c2ccccc2)c1=O (configuration not stated) | inactive | – |
| OC(CNC1CCCCC1)c1ccccc1 (configuration not stated) | inactive | – |
| COC(=O)[C@@]12C[C@@H](CC(=O)NCc3cccc(C(F)(F)F)c3)C(=O)N(Cc3ccco3)C1=CCC(C)(C)C2 | 13 µM (active) | – |
| Cc1cc(-c2ccc(N)c(C)c2)ccc1N | inactive | – |
| CC(C)C(N)C(=O)OCCOCn1cnc2c(=O)[nH]c(N)nc21 (configuration not stated) | 4.11 µM (active) | – |
| CCOP(=O)(OCC)C(O)c1ccc(OC)cc1OC (configuration not stated) | inactive | – |
| COc1ccccc1N=Nc1c(O)[nH]c(=S)[nH]c1=O | inactive | – |
| Cc1cc2ccccn2c1C(C[N+](=O)[O-])c1c(F)cccc1Cl (configuration not stated) | 14.6 µM (active) | – |

| Compound | Potency | activity change, negative = growth inhibition |
| --- | --- | --- |
| O=C(CN1CCCC1=O)NCCc1ccccc1 | inactive | – |
| O=C(NC(=S)N1C[C@H]2C[C@H](C1)c1cccc(=O)n1C2)c1ccc(F)cc1 | inactive | – |
| CCN1CCN(c2nc3c(c(=O)[nH]2)CCC3)CC1 | inactive | – |
| O=C(O)CCn1cc(C=C2C(=O)NC(=S)NC2=O)c(-c2cccc(Br)c2)n1 | inactive | – |
| Clc1ccc([C@@H]2C[C@H]3CC[C@@H]2N3)cn1 | inactive | – |
| CC(=O)N1CN2CN(C(C)=O)CC(C(=O)c3ccc(Br)cc3)(C2)C1 | inactive | – |
| CC[N+]1(C)CCCC(OC(=O)C(O)(c2ccccc2)c2ccccc2)C1 (configuration not stated) | inactive | – |
| CCOc1ccc(CN(CCCl)CCCl)cc1C(=O)OC | 4.11 µM (active) | – |
| O=c1[nH]c(O)c(C=Nc2cc(F)cc(F)c2)c(=O)[nH]1 | inactive | – |
| CCCCCn1c(=O)c(C(=O)NCc2ccccc2)c(O)c2ccccc21 | 6.51 µM (active) | – |
| CC(=O)Nc1ccccc1C(=O)OCC(=O)c1cccc2ccccc12 | inactive | – |
| CC/C(=N\NC(=O)c1ccccc1O)c1c(O)n(Cc2ccccc2)c(=O)[nH]c1=O | inactive | – |
| O=[N+]([O-])c1ccc(Cl)c(Cl)c1 | inactive | – |
| Cc1ccsc1C(=O)C1CCCN(Cc2ccc(O)cc2)C1 (configuration not stated) | inactive | – |
| CCN(CC)C(=O)Oc1ccc(NC(=O)N2CCOCC2)cc1 | inactive | – |
| COc1ccc2cc1Oc1ccc(cc1)C[C@H]1c3cc(c(OC)cc3CCN1C)Oc1c(O)c(OC)cc3c1[C@H](C2)N(C)CC3 | 8.2 µM (active) | – |
| CN1CCC(N(C)Cc2cccnc2)CC1 | inactive | – |
| COC1=C[C@]23CCCN2CCc2cc4c(cc2[C@@H]3[C@@H]1O)OCO4 | – | -13.2% [at 9.04 µM] (inactive) |
| O=c1[nH]c2ccccc2n1C1CCN(C(c2ccccc2)c2nnnn2Cc2ccccc2)CC1 (configuration not stated) | 14.6 µM (active) | – |
| CCC(=O)OC(Cc1ccccc1)(c1ccccc1)C(C)CN(C)C (configuration not stated) | inactive | – |
| C=C(C)C1(CCCC)C(=O)NC(=S)NC1=O | inactive | – |
